Compounds with a hit are over-represented: about 12% of the library has one in this group of screens.
Pf growth 48h = P. falciparum growth inhibition at 48 hours (one generation); P. falciparum luciferase growth in erythrocytes, 48 h; Potency, µM (series often up to 28.7 µM), for the others: at the top dose activity change, negative = inhibition, usual class: inhibitors; actives 5.9% (n = 310,000); AID 504832; note: % is set by controls: 0 for no effect and ±100 for the full control effect
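Luciferase-expressing parasites in RBCs, 2% Hct / 0.1% parasitemia final; RPMI 1640 + 0.5% Albumax; 37 C, 5% CO2, one generation; luminescence read-out, lower signal = inhibition.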
Pf growth 96h = inhibits malaria parasite growth, 96 h. P. falciparum luciferase reporter growth, 96 h. Potency, µM (doses to about 28.7 µM), for inactives: at the top dose activity change, negative = inhibition, hits mostly inhibitors. actives 6.9% (n = 320,000). AID 504834; note: % is set by controls: 0 for no effect and ±100 for the full control effect
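Cell-based qHTS: luciferase-tagged P. falciparum in erythrocytes (2% hematocrit, 0.05% parasitemia final) incubated with compounds for 96 hours, 37 C, 5% CO2; luciferase detection reagent then added and luminescence measured.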
SARS PLP yeast = blocks SARS-CoV papain-like protease in a yeast assay. S. cerevisiae expressing SARS-CoV PLpro, growth rescue. actives 0.19% (n = 330,000). Potency, µM (top dose mostly 32.9 µM), without a hit: at the top dose activity, positive = growth rescue, usual class: activators. AID 485353; calls by dose curve; note: 0% is about no effect; nearly all actives have a fitted effect of over 55% in size
Sm TGR inh = S. mansoni TGR enzyme inhibition. purified TGR, DTNB reduction, TNB absorbance 405 nm. Potency, µM (doses to about 114 µM), without a hit: at the highest dose activity change, negative = inhibition, actives largely listed as inhibitors. actives 3% (n = 360,000); note: % is set by controls: 0 for no effect and ±100 for the full control effect; nearly all actives have a fitted effect of over 60% in size
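First, TGR (20 nM dispensed) and NADPH were mixed with compound. Second, a 15 min room-temperature incubation followed. Third, further NADPH and then DTNB were added to start the reaction. Finally, TNB absorbance was monitored kinetically.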
An asterisk follows results filed as active; ? = inconclusive; · = no result given. Unless noted, calls come from the whole dose curve; as a rule, active = well fitted curve in the direction sought with a large enough effect; inconclusive = small, poorly fitted or top-dose-only effect, or another doubt; inactive = no such curve, though single readings can be large; an effect the other way counts as inactive or inconclusive. Potency is the fitted concentration of half-maximal effect.

SMILES | Pf growth 48h | Pf growth 96h | SARS PLP yeast | Sm TGR inh
C#CCNC(=O)C1=C[C@@H](c2ccc(C(F)(F)F)cc2)C[C@@H](OCCCCO)O1 | ? | ? | -3.3% | 22.4µM*
O=[N+]([O-])c1cccc(/C=N\N2CCN(c3ccc(Cl)cc3)CC2)c1 | -6.2% | 8.28µM* | -1.8% | 0.2%
O=C(O)c1[nH]c2ccc(Cl)cc2c1CC(=O)N1CCN(c2ccccc2)CC1 | -5.1% | · | 0.5% | -8.1%
CCOC(=O)C1CCCN(C(=O)c2cn(C)c3ccc(S(=O)(=O)N(C)C)cc3c2=O)C1 (stereo unspecified) | · | 0.928µM* | -1.6% | ?
COc1ccc(OCC(O)CN(CCO)CC(O)Cn2ccc3ccccc32)cc1 (stereo unspecified) | ? | 7.2% | -9.3% | 7.3%
Cc1cc(F)ccc1NC(=O)C1CCC(CNS(=O)(=O)c2ccc3c(c2)CCCC(=O)N3)CC1 (stereo unspecified) | · | · | · | 2.8%
CCS(=O)(=O)N1CCCC(C(=O)NCc2ccc3c(c2)OCO3)C1 (stereo unspecified) | 0.7% | -13.3% | -0.2% | 12.5%
COc1cc(N)c(Cl)cc1C(=O)OCC(=O)N1CCCC1 | 0.1% | 3.5% | -1.9% | 1.9%
CC(C)(C)[C@@H]1C=C(C(=O)N2CCN(Cc3ccccc3)CC2)O[C@H](OCc2ccc(CO)cc2)C1 | ? | 14.7µM* | -1.2% | -26.4%
COc1cc(CN/C(C)=C(\C#N)C(N)=O)cc(OC)c1OC | 21.2% | 2.08µM* | 0.9% | 10.9%
CC(=O)c1cccc(NC(=O)c2c(C)nn(-c3ccc(F)cc3)c2-n2cccc2)c1 | · | · | · | 4.2%
COc1ccc(NC(=O)C2CCC(=O)N2C(=O)OCc2ccccc2)cc1 (stereo unspecified) | 14.5% | ? | 19.6% | -9.0%
CCCOc1ccc(C2=NNC(=O)CC2)cc1 | 10.8% | 66.1% | -0.5% | 4.0%
S=C1NC2=C(CCC/C2=C\c2ccccc2)C(c2ccccc2)N1 (stereo unspecified) | -22.4% | ? | -3.4% | -34.7%
CCN(Cc1ccccc1)C(=O)COc1ccccc1 | 16.2% | 8.28µM* | -3.1% | -9.1%
COc1cccc(C(=O)Nc2cc(C(=O)NCc3ccc(C)cc3)ccc2N2CCC3(CC2)CC(c2ccccc2)=NO3)c1 | ? | 1.31µM* | -3.7% | -6.7%
Cc1c(S(=O)(=O)c2ccccn2)c(N)n(Cc2ccccc2Cl)c1C | ? | ? | -0.4% | 2µM*
COc1ccc(CN2CCNC(=O)C2CC(=O)N(C)Cc2nccn2C)cc1OC (stereo unspecified) | 8.7% | 2.9% | 1.5% | -30.9%
COc1ccc(C(=O)NC(C)CCc2ccccc2)cc1 (stereo unspecified) | 6.6% | 0.0% | -0.7% | 10.2%
Cc1ccc(NNS(=O)(=O)c2ccc(C)cc2)cc1 | 14.4% | ? | -24.3% | 7.94µM*
CC(=O)NC(c1ccco1)c1cc(Cl)c2ccc(N(C)C)nc2c1O (stereo unspecified) | ? | -32.6% | 2.5% | 3.98µM*
COc1cc(Br)c(C(=O)c2nccc3cc(OC)c(OC)cc23)cc1OC | 6.57µM* | 8.5% | 1.5% | -31.4%
Cc1nn(-c2ccccc2)c2nc(C3CC3)cc(C(=O)Nc3ccccc3F)c12 | · | · | · | 9.5%
C=CCNc1nc(-c2c(C)nc3sccn23)cs1 | -8.1% | 4.7% | -24.6% | 0.8%
CCOC(=O)N1CCN(C(=O)c2ccc3nc(N4CCCCC4)sc3c2)CC1 | -2.9% | 10.4µM* | -9.4% | 2.4%
SMILES | Pf growth 48h | Pf growth 96h | SARS PLP yeast | Sm TGR inh
COc1cc2c(cc1OC)CN(c1ccc([N+](=O)[O-])cc1Cl)CC2 | ? | ? | -41.7% | -16.9%
COc1ccc(CNc2oc(-c3ccccc3)nc2C#N)cc1 | 20.2% | 8.28µM* | -24.6% | -16.0%
CCCCOC(=O)c1ccc(NC(=O)c2cc3c(=O)n4cccc(C)c4nc3s2)cc1 | · | · | · | -1.0%
Cc1csc(NC(=O)CCS(=O)(=O)c2ccc(Br)cc2)n1 | -27.7% | -0.1% | -6.8% | 3.55µM*
CCOc1ccc(C(=O)NCC2(c3ccccc3)CCOCC2)cc1 | 7.5% | 23.8% | -1.8% | 8.4%
Cc1cc(NC(=O)CN2C(=O)c3cccnc3Sc3ccccc32)ccc1Br | · | · | · | -4.0%
CCN1CCN(c2ccc(S(=O)(=O)N3CCOCC3)cc2NC(=O)/C=C/c2ccc([N+](=O)[O-])cc2)CC1 | 2.62µM* | 3.7µM* | 2.2% | -33.0%
COC(=O)c1sccc1S(=O)(=O)N1CCN(c2ccccc2OC)CC1 | · | · | · | 4.2%
CCOc1ccccc1C(=O)Nc1cc2c(cc1N1CCCCC1)n(C)c(=O)n2C | · | · | · | 1.4%
COC(=O)c1ccc(NC(=O)c2cc(S(=O)(=O)N3CCc4ccccc43)cn2C)cc1 | · | · | · | -19.2%
N#Cc1c(NC(=O)CSc2nc(-c3ccccc3)cc(C(F)(F)F)n2)sc2c1CCC2 | 3.4% | 30.7% | 2.6% | -8.7%
CCOC(=O)N1CCN(Cc2nc3cc(NC(=O)c4cccs4)ccc3n2CC)CC1 | 2.94µM* | 112.6% | -1.0% | -7.1%
CC1CCCN(S(=O)(=O)c2ccc3c(c2)CCN3C(=O)CCC(=O)O)C1 (stereo unspecified) | · | · | · | 6.2%
Cc1ccc(N2CCN(C(=O)c3cnn(-c4ccc(F)cc4F)c3C3CCN(C(=O)OC(C)(C)C)CC3)CC2)c(C)c1 | · | · | · | -10.0%
COc1ccc(S(=O)(=O)N2CCC(C(=O)Nc3ccccc3)CC2)cc1OC | · | · | · | 0.8%
c1cncc(-c2nnc(-c3cccnc3)nn2)c1 | 2.62µM* | ? | -26.9% | -2.2%
CCOC(=O)CN(C(=O)CSc1nnc(CNc2ccc(C)cc2C)n1CC)c1ccccc1 | ? | 9.28µM* | 2.8% | -9.8%
Cc1cnc2c(c1SCC(=O)NCc1ccc(F)cc1)c(=O)n(C)c(=O)n2C | · | · | · | -7.2%
Cc1ccc(N2C(=O)CSC2c2cccs2)cc1 (stereo unspecified) | 0.5% | 0.165µM* | 3.4% | -3.1%
COc1ccc(OC)c(S(=O)(=O)N2CCC(C(=O)Nc3cc(C)ccc3C)CC2)c1 | · | 13.1µM* | 12.4% | -0.9%
Cc1[nH]c2ccccc2c1C(c1ccncc1)N1CCC(C)CC1 (stereo unspecified) | 26.6% | 0.0% | 5.2% | 2.51µM*
Cc1ccc(C(=O)Nc2cccc(C(F)(F)F)c2)cc1NC(=O)c1c[nH]c2cc(C(F)(F)F)ccc2c1=O | · | · | -4.6% | ·
COCCNC(=O)C1(S(=O)(=O)c2ccccc2)CC=CC1 | 38.5% | 37.6% | 2.0% | 2.8%
COC(=O)c1cn[nH]c1NC(=S)Nc1ccccc1C | 128.8% | 131.6% | -1.6% | 44.7µM*
CCCCSc1nnc(-c2ccc(NC(=O)CCc3ccccc3)cc2)n1C | ? | 11.7µM* | 8.2% | -3.1%
CCOc1ccc(NC(=O)CCc2nnc3ccc(N4CCN(C)CC4)nn23)cc1 | 35.9% | -20.0% | 4.1% | 2.6%
O=C(O)/C(=C\c1ccc(Br)cc1)NC(=O)c1cccs1 | 33.1% | 30.5% | -0.3% | -3.8%
C[C@]12c3[nH]c4ccc(Cl)cc4c3CCN1C(=O)[C@@H](CC(=O)NCCC1=CCCCC1)C[C@@H]2C(=O)N1CCOCC1 | · | · | 4.7% | ·
Cn1c(=O)c2sccc2n2c(CCCC(=O)N3CCN(c4ccccn4)CC3)nnc12 | ? | 9.28µM* | 5.3% | 2.0%

Screening data deposited in PubChem BioAssay by National Center for Advancing Translational Sciences (NCATS).
